# Source: PubChem BioAssay (Sanford-Burnham Center for Chemical Genomics)
# CYP2C9 act: human CYP2C9 activators, primary screen, biochemical, luminescence; AID 1024, 2008; Cytochrome P450 2C9 (Homo sapiens), P11712; activation factor at 5 µM; recombinant CYP2C9, luciferin-H conversion; stronger effect = higher value; factor 1 = untreated enzyme, 0 = blocked; 1.4% of 96,000 active;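 active = activation factor of 2 or more for CYP2C9 at a 5 µM dose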;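 note: 0 = sulfaphenazole-blocked wells and 1 = vehicle-only wells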
# CYP2C19 inh: blockers of cytochrome P450 2C19 activity – biochemical, luminescence, ADME assay, primary screen; AID 778, 2007; CYP2C19 Supersomes, luciferin-H EGE luminescence, 30 min; inhibition, % at 5 µM; P33261; 21% of 96,000 active;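 active = CYP2C19 inhibition above a set limit at 5 µM in the primary screen, cut at about 50% in these data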;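 note: plate controls were negative control wells for no effect and 2.5 mM tranylcypromine positive control for full effect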
# CYP2C9 inh: blockers of cytochrome P450 2C9 activity – biochemical, luminescence, ADME assay, primary screen; P11712; inhibition, % at 5 µM; 20% of 96,000 active; CYP2C9 Supersomes, luciferin-H conversion;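 active = blocking of liver enzyme CYP2C9 beyond about 50% at 5 µM, limit read from the data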
# CD11b adhes inh: inhibitors of CD11b/CD18 adhesion to fibrinogen, primary screen, K562 cells, luminescence | Integrin beta-2 (Homo sapiens) + Integrin alpha-M (Homo sapiens), P05107+P11215 | ATPlite luminescence; Mn2+ added to activate the integrin | inhibition, % at 10 µM | 0.54% of 93,000 active | AID 1497, 2009;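 active = primary inhibition of 50% or more at 10 µM, then 40% or more on retest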
# Target sequence (P05107 whole entry, looked up, other chains not shown): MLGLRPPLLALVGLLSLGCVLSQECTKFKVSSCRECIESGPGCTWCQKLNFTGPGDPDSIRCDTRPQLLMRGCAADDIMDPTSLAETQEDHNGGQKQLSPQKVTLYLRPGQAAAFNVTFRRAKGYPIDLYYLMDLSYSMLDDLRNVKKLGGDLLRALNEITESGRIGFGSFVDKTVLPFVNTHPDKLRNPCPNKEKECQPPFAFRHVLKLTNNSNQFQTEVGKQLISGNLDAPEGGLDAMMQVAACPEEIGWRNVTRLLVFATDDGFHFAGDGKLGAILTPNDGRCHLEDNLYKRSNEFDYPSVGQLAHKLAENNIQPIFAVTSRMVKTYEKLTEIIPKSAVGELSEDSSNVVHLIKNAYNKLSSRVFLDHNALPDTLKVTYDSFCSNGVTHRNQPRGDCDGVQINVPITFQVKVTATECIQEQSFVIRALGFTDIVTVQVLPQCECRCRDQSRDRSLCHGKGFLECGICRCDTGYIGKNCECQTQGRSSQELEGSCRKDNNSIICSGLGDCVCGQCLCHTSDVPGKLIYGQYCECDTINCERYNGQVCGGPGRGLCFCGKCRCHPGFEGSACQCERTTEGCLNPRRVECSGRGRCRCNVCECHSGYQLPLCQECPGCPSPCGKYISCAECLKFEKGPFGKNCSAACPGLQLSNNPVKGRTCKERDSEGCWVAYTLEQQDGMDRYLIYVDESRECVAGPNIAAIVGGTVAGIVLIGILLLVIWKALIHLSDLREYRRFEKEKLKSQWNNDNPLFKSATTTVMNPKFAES
# CD11b adhes enh: enhancers of CD11b/CD18 adhesion to fibrinogen, primary screen, K562 cells, luminescence. Integrin beta-2 (Homo sapiens) + Integrin alpha-M (Homo sapiens), P05107+P11215. ATPlite luminescence. activation, % at 10 µM. 0.07% of 93,000 active;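 active = 10 µM primary screen giving 50% or more activity, confirmed by 40% or more on retest at that dose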
# CYP2C19 activ: human CYP2C19 activators, primary screen, biochemical, luminescence | AID 1025, 2008 | activation factor at 5 µM | Cytochrome P450 2C19 (Homo sapiens), P33261 | recombinant CYP2C19, luciferin-H EGE luminescence; stronger effect = higher value; 0 = fully inhibited enzyme, 1 = untreated enzyme | 96,000 tested, under 10 active;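 active = activation factor of at least 2 at 5 µM in the primary screen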;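 note: 0 = wells with 2.5 mM tranylcypromine and 1 = vehicle-only wells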
# The depositor's hits bear a star; . = no result given. Sampled rows, rich in hits. Any-hit rate of the full collection: about 28%.
SMILES,CYP2C9 act,CYP2C19 inh,CYP2C9 inh,CD11b adhes inh,CD11b adhes enh,CYP2C19 activ
COc1ccc(-c2nn(CC(=O)N(C)C)c(=O)c3ccccc23)cc1,0.9,6,11,-38,-1,0.9
Cc1ccc(CNC(=O)CSc2c3c(nc4ccc(Cl)cc24)CCCC3)o1,0.4,36,61*,-33,-1,0.6
Cn1c(=O)c2c(nc(Sc3n[nH]c(N)n3)n2Cc2ccccc2Cl)n(C)c1=O,0.8,54*,15,12,0,0.5
C=CCn1c(SCC(=O)N(C)C2CCS(=O)(=O)C2)nnc1-c1ccncc1 (centres undefined),1.1,-5,-11,-16,-3,1
CCCOc1ccc(/C(O)=C2/C(=O)C(=O)N(CCN(CC)CC)C2c2ccncc2)cc1 (centres undefined),0.8,6,19,-10,0,0.9
C/C(CC(=O)Nc1ccc(OCc2ccccc2)cc1)=N\NC(=O)C(=O)Nc1ccc(C)c(Cl)c1,0.9,2,15,-7,8,1
CCC1Oc2ccc(C)cc2N(CC(=O)NCCN2CCCCCC2)C1=O (centres undefined),0.9,6,9,2,-6,0.9
CCOC(=O)c1cnc(SCc2nc(N)nc(Nc3ccc(F)cc3)n2)nc1N,0.3,72*,66*,-10,2,0.3
CC1CCC(NC(=O)C2c3ccccc3C(=O)N2CCCN2CCOCC2)CC1 (centres undefined),0.9,-5,8,0,0,1.1
CC(=O)c1cc(-c2ccccc2)n(CC(=O)NCc2cccs2)c1C,0.6,88*,41,2,0,0.1
CN(C)c1ccc(/C=N/c2cc(-c3ccccc3)nn2-c2ccccc2)cc1,0.5,2,52*,0,-2,1
O=C(O)C1CC(=O)N(c2ccc(F)c(F)c2)C1 (centres undefined),1,1,3,-34,2,1
O=C(CSc1nc(C2CC2)nc2sc3c(c12)CCCC3)NCc1ccco1,1,-15,-4,6,53,1.1
Cc1oc2nc(SCCCC(=O)NCCO)nc(N)c2c1C,1,-8,-4,3,-3,1.1
Cc1ccccc1NC(=O)C1CCCN(S(=O)(=O)c2cnc[nH]2)C1 (centres undefined),0.4,64*,56*,4,-1,0.4
Cc1nc2cccc(C)n2c(=O)c1Cl,1.1,1,-14,-2,-1,1
COc1ccc(C)cc1NC(=O)C(C)N(c1ccc(C)cc1)S(C)(=O)=O (centres undefined),0.4,44,56*,-4,-4,0.6
CC(c1ccccc1F)n1cc(C(=O)NCc2ccncc2)nn1 (centres undefined),0.3,54*,69*,-2,-2,0.5
CCCCn1cnc2sc3c(c2c1=N)CCCC3,1,60*,-1,-4,-2,0.4
Cc1n[nH]c(=O)nc1Nc1ccc(O)cc1,1.1,-6,-13,-31,0,1.1
Cc1c(O)ccc2c3c(c(=O)oc12)CCC(C)C3 (centres undefined),0.9,93*,12,-13,5,0.1
Cc1ccc(C(C2C(=O)CC(C)(C)CC2=O)C2C(=O)CC(C)(C)CC2=O)s1,1,19,0,.,.,0.8
COc1ccccc1N1CCN(C(=O)c2cccc3c(=O)c(C)c(-c4ccccc4)oc23)CC1,.,.,.,2,-1,.
O=C(Nc1ccc2c(c1)OCO2)C(c1ccccc1)N1CCN(C(=O)c2ccco2)CC1 (centres undefined),0,76*,98*,5,-4,0.2
C=CCn1c(C)cc(C(=O)COc2nncc3ccccc23)c1C,2*,61*,-103,-6,6,0.4
SMILES,CYP2C9 act,CYP2C19 inh,CYP2C9 inh,CD11b adhes inh,CD11b adhes enh,CYP2C19 activ
COc1ccc2cc(-c3csc(-c4cccnc4)n3)ccc2c1,1,75*,2,29,-6,0.2
COc1ccc(OC)c(CNC(=O)CCN2C(=O)COc3ccccc32)c1,1.3,70*,-34,-19,2,0.3
Cc1cc(OCC(=O)NCc2nc(-c3ccccc3)no2)c(C)cc1Br,0.9,-3,11,-17,5,1
CCn1c(SCC(=O)c2ccccc2)nnc1-c1cnccn1,1.2,54*,-18,-27,1,0.5
CC(=O)Nc1ccc(S(=O)(=O)N[C@H](C(=O)O)C(C)C)cc1,1.1,-4,-6,10,-4,1
CC(C)c1ccc(-c2cc(C(=O)N3N=C(C(F)F)CC3(O)C(F)F)c3ccccc3n2)cc1 (centres undefined),0,7,100*,78*,-4,0.9
CCc1nn(C(C)C(=O)N2CCN(Cc3ccccc3)CC2)c(=O)c2cc3occc3n12 (centres undefined),0.3,66*,67*,20,-2,0.3
Cc1ccc(C(=O)Nc2cc(C)c(OCC(=O)N3CCOCC3)c(C)c2)cc1,0.2,10,78*,6,-4,0.9
O=C(NC1CCCCC1)c1ccc(Cn2cc(Cl)cn2)cc1,0.7,-1,27,-3,2,1
N#Cc1ccc(-c2ccccc2)nc1SCC(=O)c1cc2ccccc2oc1=O,0.2,8,76*,4,15,0.9
COc1ccc(S(=O)(=O)N(CC(=O)Nc2ccc3c(c2)OCO3)c2ccccc2OC)cc1,0.3,6,72*,4,3,0.9
CC(=O)NC1C(=O)Nc2c1cccc2C(F)(F)F (centres undefined),1.1,3,-12,-11,-4,1
S=c1[nH]nc(COc2ccccc2)n1C1CCCCC1,0.7,60*,34,-17,15,0.4
Cc1ccc(NC(=O)CN(C)C(=O)CCC(=O)c2cccs2)cc1,.,.,.,-1,0,.
COc1ccccc1NS(=O)(=O)c1ccc(NN=C2CCCC2)c([N+](=O)[O-])c1,.,.,.,93,-8,.
Cc1ccc(S(=O)(=O)ON2C(=O)c3ccccc3C2=O)c(C)c1,.,.,.,-2,-2,.
COc1cc(Cn2cnnn2)ccc1O,1.6,-5,-64,.,.,1.1
Cc1cc(C(=O)COC(=O)C2=NNC(=O)CC2)c(C)n1-c1ccccc1,0.7,50*,32,-4,-1,0.5
NC(=O)C1(N2CCCCC2)CCN(C(=O)c2ccc(C#CC3(O)CCCCC3)cc2)CC1,0.5,48,45,4,0,0.5
CN(c1nc(-c2ccccc2)cs1)C1CCS(=O)(=O)C1 (centres undefined),0.8,58*,18,-10,4,0.4
CC1CC2(CCCCC2)N2C(=O)C(=O)c3cccc1c32 (centres undefined),0.8,34,16,.,.,0.7
